Assay [1] in a line: qHTS profiling of the MIPE4 collection as inhibitors of Plasmodium falciparum (DD2) proliferation (Rep 2) (AID 743346; call rule not given here). As to conditions: P. falciparum Dd2 in erythrocytes, SYBR Green DNA, 72 h; at 28.5 µM unless noted. In a few lines:
(§1)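 Erythrocytes infected with P. falciparum (0.3% parasitemia, 2.5% hematocrit) incubated with compounds 72 h at 37 C, 5% CO2. Lysis with saponin/Triton buffer containing SYBR Green I, overnight at room temperature in the dark; DNA fluorescence (485/535 nm) normalised to 0.29 uM artemisinin and DMSO.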
In general terms: In qHTS, concentration-response curves come from the screen itself.

A short description of assay [2]: qHTS profiling of the MIPE4 collection as inhibitors of Plasmodium falciparum (HB3) proliferation (AID 743347; call rule not given here;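 note: plate controls were DMSO vehicle wells for no effect and artemisinin wells for full effect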). The following applies: P. falciparum HB3 in erythrocytes, SYBR Green DNA, 72 h; at 28.5 µM unless noted. In a few lines: as §1
Assay [3] is described as follows: High-throughput drug toxicity screening in the BPDCN cell line Gen2.2 (AID 1224824; call rule not given here;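 note: cells exposed to compounds for 48 h before reading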). As to conditions: Gen2.2 BPDCN cells; at 45.8 µM (top of the series) unless noted. The procedure, abridged: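 Gen2.2 cells, 500 per well in phenol red-free RPMI with 10% FBS, exposed to compounds 48 h at 37 C, 5% CO2; viability by CellTiter-Glo luminescence. Percent activity scaled to DMSO (100%) and 9.2 uM bortezomib final (0%).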

Assay [4] can be described thus: High-throughput drug toxicity screening in the BPDCN cell line Cal-1 (AID 1224825; call rule not given here). The following applies: Cal-1 BPDCN cell viability, qHTS; at 45.8 µM (top of the series) unless noted. The procedure, abridged:
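500 Cal-1 cells/well, RPMI + glutamine + 10% FBS (phenol red-free); cpd added by pin tool; 48 h, 37C, 5% CO2; CTG 15 min RT, lumi read. Normalised: DMSO 100%, bortezomib 9.2 uM 0%.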

Assay [5] in a line: qHTS assay for measurement of the activity of small molecule inhibitors on Zika virus induced Caspase-3 activity in human iPSC derived neural progenitor cells (hNPCs) (AID 1224857). Note: % of control where 0% means no effect; nearly all actives have a fitted effect of over 65% in size. The procedure, abridged:
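After overnight (16–20 h) culture at 350 cells/well, hNPCs get compound, then ZIKV 2 FFU/cell one hour later. Six hours on, Caspase-Glo 3/7 is added and luminescence measured.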

Assay [6] can be described thus: qHTS assay for measurement of the activity of small molecule inhibitors on Zika virus induced Caspase-3 activity in human astrocytoma cells (AID 1224859).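 Note: plate controls were ZIKV-infected untreated cells for no effect and uninfected cells for full effect.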 In a few lines:
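Inhibition of Zika-induced caspase-3/7 activity: SNB-19 cells, 1 h compound pretreatment, ZIKV 2 FFU/cell for 6 h at 37 C, Caspase-Glo luminescence read-out.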

The nature of assay [7]: qHTS Screen of the MIPE 4.0 Collection Against Ewings Sarcoma (RDES) (AID 1259252). Note: nearly all actives have a fitted effect of over 35% in size. Note: potency is the fitted concentration of half-maximal effect. In a few lines:
(§2)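 CellTiter-Glo luminescence after 48 h compound exposure (titration) gave viability; percent activity used DMSO-treated cells as no inhibition and medium-only wells as full inhibition. Cells grown in RPMI/5% FBS, dosed 4 h post-seeding.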

Assay [8] is described as follows: qHTS Screen of the MIPE 4.0 Collection Against Ewings Sarcoma (TC71) (AID 1259253). Note: nearly all actives have a fitted effect of over 40% in size. Note: potency is the fitted concentration of half-maximal effect. In a few lines:
as §2

Assay [9] in a line: qHTS Screen of the MIPE 4.0 Collection Against Ewings Sarcoma (EW8) (AID 1259255).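 For viability: 100% = DMSO-treated cells and 0% = medium-only wells without cells.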 Note: nearly all actives have a fitted effect of over 35% in size. Note: potency is the fitted concentration of half-maximal effect. In a few lines: as §2
A short description of assay [10]: qHTS Screen of the MIPE 4.0 Collection Against Ewings Sarcoma (TC32) (AID 1259256). Note: nearly all actives have a fitted effect of over 45% in size. Note: potency is the fitted concentration of half-maximal effect. The procedure, abridged:
as §2

The results in this text go back to PubChem BioAssay (NCATS).

Records with an inconclusive call do not appear. The source made the active and inactive calls. Unless noted, calls come from the whole dose curve; as a rule, active = well fitted inhibition curve with a large enough effect; inconclusive = small, poorly fitted or top-dose-only effect; inactive = no such curve, though single readings can be large or run the other way.

Turning to `C[C@](Cc1c[nH]c2ccccc12)(NC(=O)OC1C2CC3CC(C2)CC1C3)C(=O)NC[C@H](NC(=O)CCC(=O)O)c1ccccc1` (stereo not given in full), the parasite growth, % of control (lower = inhibition) in [1] was 30.8%. This compound returned a growth, % of control in assay [2] of 10.5%. Also, in [3], the cell viability, % of control (lower = more cytotoxic) was found to be 308%. Besides, the viability (% of control) in assay [4] came out at 4.7%. Also, the Potency result in assay [5], in assay [6], in assay [7], in [8], in assay [9] and in [10] was “inactive” throughout.
For the compound `CC(C)Oc1ccc(C(=O)N[C@H](CNC(=O)CN(C)C)Cc2ccc(-c3cn4cccc([C@H](C)O)c4n3)cc2)cc1Cl`, the parasite growth, % of control (lower = inhibition) in [1] is 12.6%. The same compound yielded a growth, % of control in assay [2] of 5.09%. Also, the cell viability, % of control (lower = more cytotoxic) in assay [3] was 61.2%. In addition, in [4], the viability (% of control) worked out at 18.5%. The Potency result in [5] and in assay [6] was “inactive” each time. Moreover, the Potency in [7] is 0.235 µM (active); in assay [8], 0.372 µM (active); in assay [9], 0.235 µM (active); in [10], 0.0042 µM (active).
On to `CN1CCCN(C(=O)c2cccc(-c3ccc(C=C4C(=O)Nc5ccc(Cl)cc54)o3)c2)CC1`, for which the parasite growth, % of control (lower = inhibition) in assay [1] turned out to be 6.52%. Besides, the growth, % of control in assay [2] was determined as 4.36%. Also, the cell viability, % of control (lower = more cytotoxic) in [3] was determined as 9.19%. Moreover, the viability (% of control) in [4] was determined as 2.05%. For the same compound, the Potency entry in [5] and in assay [6] was “inactive” each time. In addition, the Potency was 20.9 µM (active) in [7], 16.6 µM (active) in assay [8], 10.5 µM (active) in assay [9] and 18.7 µM (active) in [10].
With `CCCCOc1ccc(C(=O)Nc2ccc(F)cc2F)cc1`, the parasite growth, % of control (lower = inhibition) in [1] was 174%. This compound had a growth, % of control in assay [2] of 94.1%. In [3], the cell viability, % of control (lower = more cytotoxic) stood at 152%. Moreover, in assay [4], the viability (% of control) came out at 105%. The Potency result in assay [5], in assay [6], in assay [7], in [8], in assay [9] and in assay [10] was “inactive” throughout.
With `COc1cccc2c1C(=O)c1c(O)c3c(c(O)c1C2=O)C[C@@](O)(C(C)=O)C[C@H]3O[C@H]1C[C@H](N)[C@H](O)[C@H](C)O1`, the parasite growth, % of control (lower = inhibition) in [1] is 6.6%. Besides, the growth, % of control in assay [2] was 6.78%. The cell viability, % of control (lower = more cytotoxic) in assay [3] came to 3.75%. In addition, the viability (% of control) in assay [4] worked out at 3.72%. The Potency result in assay [5] and in [6] was “inactive” throughout. Moreover, the Potency in assay [7] is 0.0418 µM (active); in assay [8], 0.0662 µM (active); in assay [9] it was 0.0526 µM (active); in [10], 0.0469 µM (active).
Regarding `CC(=O)O[C@H]1C[C@@H]2CC[C@H]3[C@H]4C[C@H]([N+]5(C)CCCCC5)[C@@H](OC(C)=O)[C@@]4(C)CC[C@@H]3[C@@]2(C)C[C@H]1N1CCCCC1`, in assay [1], the parasite growth, % of control (lower = inhibition) was 37.1%. For the same compound, in [2], the growth, % of control came out at 71.6%. In addition, the cell viability, % of control (lower = more cytotoxic) in [3] was 216%. The viability (% of control) in assay [4] came out at 123%. Also, the Potency entry in assay [5] and in assay [6] was “inactive” throughout. For the same compound, the Potency in [7] was 7.43 µM (active); in assay [8], 7.43 µM (active); in [9] it was 8.33 µM (active); in [10] it was 7.43 µM (active).
Consider `CON=C(C(=O)N[C@@H]1C(=O)N2C(C(=O)O)=C(CSC(=O)c3ccco3)CS[C@H]12)c1csc(N)n1`, for which, in assay [1], the parasite growth, % of control (lower = inhibition) stood at 71%. The growth, % of control in assay [2] came to 53.4%. For the same compound, in [3], the cell viability, % of control (lower = more cytotoxic) stood at 7.56%. Also, the viability (% of control) in [4] was determined as 8.07%. Also, the Potency entry in [5], in [6], in assay [7], in assay [8], in assay [9] and in assay [10] was “inactive” in each case.
As for `CC(C)(O)[C@H]1CC[C@@](C)([C@H]2[C@@H](O)C[C@@]3(C)[C@@H]4C[C@H](O[C@@H]5O[C@H](CO)[C@@H](O)[C@H](O)[C@@H]5O)[C@H]5C(C)(C)[C@@H](O[C@@H]6OC[C@@H](O)[C@H](O)[C@@H]6O)CC[C@@]56C[C@@]46CC[C@]23C)O1`, in assay [1], the parasite growth, % of control (lower = inhibition) is 89.1%. For the same compound, in assay [2], the growth, % of control stood at 81.9%. The cell viability, % of control (lower = more cytotoxic) in assay [3] worked out at 1050%. Further, the viability (% of control) in assay [4] is 112%. The Potency result in [5], in assay [6], in assay [9] and in assay [10] was “inactive” in each case. Besides, the Potency in assay [7] was 10.5 µM (active); in [8], 8.33 µM (active).
Turning to `C[C@]12C=CC(=O)N[C@@H]1CC[C@H]1[C@H]3CC[C@@H](C(=O)Nc4cc(C(F)(F)F)ccc4C(F)(F)F)[C@@]3(C)CC[C@@H]12`, the parasite growth, % of control (lower = inhibition) in [1] was determined as 23.9%. Further, the growth, % of control in assay [2] was determined as 26.4%. For the same compound, the cell viability, % of control (lower = more cytotoxic) in [3] came out at 58.7%. Moreover, the viability (% of control) in assay [4] worked out at 93%. Besides, the Potency entry in assay [5], in assay [6], in [7], in assay [8], in assay [9] and in assay [10] was “inactive” throughout.
As for `C[C@H](NC(=O)C(C#N)=Cc1cccc(Br)n1)c1ccccc1`, the parasite growth, % of control (lower = inhibition) in [1] was 33.4%. The compound further returned a growth, % of control in [2] of 22%. The cell viability, % of control (lower = more cytotoxic) in assay [3] worked out at 5.54%. For the same compound, in assay [4], the viability (% of control) was found to be 4.37%. The Potency result in assay [5] and in assay [6] was “inactive” each time. Also, the Potency is 16.6 µM (active) in [7], 20.9 µM (active) in assay [8], 16.6 µM (active) in assay [9] and 18.7 µM (active) in [10].
Take `Cc1cc(C(=O)NOCCO)c(Nc2ccc(I)cc2F)n(C)c1=O`: the parasite growth, % of control (lower = inhibition) in [1] worked out at 84.7%. The growth, % of control in assay [2] was 66.5%. In addition, the cell viability, % of control (lower = more cytotoxic) in [3] worked out at 7.2%. Moreover, the viability (% of control) in assay [4] was 30.2%. For the same compound, the Potency entry in assay [5], in assay [6], in assay [7], in assay [8], in assay [9] and in assay [10] was “inactive” throughout.
`C[C@H]1O[C@H](O[C@H]2[C@H](O)[C@@H](O)[C@@H](O[C@H]3[C@H](O)[C@@H](O)C(O)O[C@H]3CO)O[C@H]2CO)[C@H](O)[C@@H](O)[C@H]1N[C@H]1C=C(CO)[C@@H](O)[C@H](O)[C@@H]1O` (stereo not given in full): in [1], the parasite growth, % of control (lower = inhibition) came out at 88.4%. The growth, % of control in assay [2] amounted to 103%. Besides, the cell viability, % of control (lower = more cytotoxic) in [3] turned out to be 193%. Moreover, the viability (% of control) in assay [4] is 134%. Also, the Potency entry in assay [5], in [6], in assay [7], in assay [8], in assay [9] and in [10] was “inactive” in each case.
In the case of `O=c1ccn([C@@H]2O[C@H](CO)[C@H](O)[C@@H]2F)c(=O)[nH]1`, the parasite growth, % of control (lower = inhibition) in assay [1] stood at 107%. In assay [2], this compound returned a growth, % of control of 645%. Also, the cell viability, % of control (lower = more cytotoxic) in assay [3] was 191%. Further, the viability (% of control) in assay [4] was found to be 119%. The Potency entry in assay [5] and in [6] was “inactive” throughout. Also, the Potency in assay [7] was 3.72 µM (active); in assay [8] it was 3.32 µM (active); in [9] it was 26.4 µM (active); in assay [10], 18.7 µM (active).
